Source: PubChem (several laboratories)
A selection: hits, their analogues and other compounds. The true share with any hit is near 3.9%.
BoNT-F LC inh = BoNT/F light chain protease inhibitors, primary screen, biochemical, flow cytometry, MLPCN library. Multiplex microsphere protease cleavage assay. inhibition, % at 10 µM. 360,000 tested, 0.22% active. AID 588497, 2011; in the data active = inhibition above about 35%, passing the limit was not always enough; inconclusive = no clear call, values can overlap the other calls
BH1578 lux ind = inducers of Vibrio cholerae quorum light production without autoinducers, primary screen, BH1578 luxS cqsA deficient, single point | V. cholerae BH1578 lux reporter, luminescence, 6 h | activation, % at 18.7 µM | 350,000 tested, 0.16% active; in the data active = activation mostly above about 9.7%, no sharp cut-off; inconclusive = no clear call, values can overlap the other calls; inactive = mostly below about 3.7%
Bead autofluor = flagged as autofluorescent in microsphere protease counterscreen; fluorescence intensity (no concentration beside the values); 360,000 tested, 3.1% active; AID 624483; compound autofluorescence counterscreen, microsphere flow cytometry; hits give high values; in the data active = fluorescence intensity above about 16000; inconclusive = no clear call, values can overlap the other calls
Anthrax LF prot = Bacillus anthracis LF protease inhibitors, primary screen, biochemical, multiplex microsphere, MLPCN library. multiplex microsphere protease cleavage assay. inhibition, % at 10 µM. 360,000 tested, 0.12% active. AID 588501, 2011
MazEF act = activators of E. coli MazEF toxin-antitoxin RNase, primary screen, biochemical, fluorescence, uHTS | Endoribonuclease toxin MazF (Escherichia coli (strain K12)), P0AE70 | FAM/BHQ RNA-DNA oligo cleavage fluorescence, 5 h | activation, % at 20 µM | 350,000 tested, 0.32% active; in the data active = activation above about 50%
Target sequence (P0AE70 whole entry, looked up): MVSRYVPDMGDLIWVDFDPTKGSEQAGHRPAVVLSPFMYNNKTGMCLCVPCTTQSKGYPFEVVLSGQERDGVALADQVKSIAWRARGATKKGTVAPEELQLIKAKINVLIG
BoNT A protease = BoNT/A light chain protease inhibitors, primary screen, biochemical, flow cytometry, MLPCN library; Botulinum neurotoxin type A light chain protease (Clostridium botulinum A str. ATCC 3502); multiplex microsphere protease substrate cleavage; inhibition, % at 10 µM; 360,000 tested, 0.17% active; AID 588499, 2011
Of the large screens only hits and unclear results are named; the others gave an inactive call; ! = not active in a repeat. Rule as the data show it, unless noted: active = inhibition above about 30%; inconclusive = no clear call, values can overlap the other calls; inactive = below that.

Cc1ccc(S(=O)(=O)NC2CCC(C(=O)O)CC2)cc1 (centres undefined)	Bead autofluor 17170
O=C(/C=C/c1ccc(-c2cccc([N+](=O)[O-])c2)o1)N1CCOCC1	none
Cc1ccc(NC(=O)c2c(C(F)(F)F)nn(C)c2SCc2cccc(C(F)(F)F)c2)cc1C	Bead autofluor 16554
COc1cccc(C(=O)NCC2(c3ccc(OC)c(OC)c3)CCCC2)c1	BoNT-F LC inh inconclusive
CCc1nc(NCc2ccc3c(c2)OCO3)c2oc3ccccc3c2n1	Bead autofluor 23489, BoNT A protease inconclusive
Cc1ccccc1NC(=O)Cn1c(=O)n(C)c2ccccc21	Bead autofluor 21084
N#C/C(=C/C1=C(N2CCOCC2)C(=C/c2cccc([N+](=O)[O-])c2)/CC1)C(=O)Nc1ccccc1F	MazEF act 636
O=C(O)c1ccc2[nH]c3c(c2c1)CSCC3	Bead autofluor 20934
CC1=NN(c2ccccc2)C(=O)/C1=C/C=C/c1ccccc1	none
COc1ccc(S(=O)(=O)N2CCOCC2)cc1NC(=O)CSc1ccccc1	none
COC(=O)c1ccc2c(c1)NC(=O)C(N(CC(C)C)CC(C)C)S2 (centres undefined)	none
CCOc1ccc2nc(N3CCOCC3)nc(C)c2c1	none
Cc1ccc(NC(=O)CC(O)(C(F)(F)F)C(F)(F)F)cc1	Bead autofluor 22690, BoNT A protease inconclusive
Cc1cc(C)c(NC(=O)CS(=O)CC(=O)N2CCN(c3ccccc3)CC2)c(C)c1 (centres undefined)	Bead autofluor 16393
CCc1ccc(CCC(=O)Nc2nnc(CC)s2)o1	Bead autofluor 16177
Cc1cc(C(=O)NCc2ccccc2Br)no1	Bead autofluor 21781, BoNT A protease inconclusive
COc1ccc(C2=NO[C@@H]3C(=O)N(C4CCCCC4)C(=O)[C@H]23)cc1OC	Bead autofluor 22002
Cc1ccccc1NC(=S)N(CCN(C)C)C(C)c1ccccn1 (centres undefined)	Bead autofluor 19817
CCOC(=O)C1=C(C)N(C)C(=O)NC1c1cccc2ccccc12 (centres undefined)	none
CCC(C)NC(=O)CN1C(=O)c2cccc3cccc1c23 (centres undefined)	none
COc1ccc(-c2nnc(SC(C)C(=O)Nc3nccs3)n2Cc2ccccc2)cc1OC (centres undefined)	Bead autofluor 20588
CCOCCCNS(=O)(=O)c1ccc2c(c1)oc(=O)n2CC(=O)OCC	Bead autofluor 23318
CC(NC(=O)c1ccccc1F)c1nnc(SCC(=O)Nc2nccs2)n1C (centres undefined)	none
O=C(c1ccc(F)cc1)C(C(=O)N1CCCCC1)n1ccccc1=O (centres undefined)	none
O=C(Nc1ccc(F)cc1)c1ccc(-n2ccnc2)nc1	Bead autofluor 22409
COc1ccc2ccccc2c1CN1CCCC(CO)C1 (centres undefined)	Bead autofluor 22577, BoNT A protease inconclusive
COc1ccc(C(=O)NCC(=O)OCc2ccccc2F)cc1	none
O=C(N/N=C/c1ccc(Cl)c([N+](=O)[O-])c1)c1cnccn1	none
COc1ccc(C(=O)NCC2(c3ccccc3)CCOCC2)cc1[N+](=O)[O-]	none
O=C(c1ccncc1)N1CCN(C(=O)c2ccncc2)CC1	Bead autofluor 22332
O=C(Cc1csc(N2CCOCC2)n1)N/N=C/c1cccc(O)c1	none
Cc1ccc(S(=O)(=O)NCCCNC(=O)N2CCOCC2)cc1	none (no result: BH1578 lux ind)
C[C@H](O)CNC(=O)c1[nH]cnc1C(=O)Nc1cccc(Cl)c1	none
N#Cc1ccc(C2=NC(C(F)(F)F)(C(F)(F)F)c3c(n(Cc4ccco4)c(=O)[nH]c3=O)N2)cc1	Bead autofluor 23851
Cc1ccc(CC(NC(=O)c2ccc(C)cc2)C(=O)O)cc1 (centres undefined)	none
Cc1c(/C=N/n2cnnc2)c2ccccc2n1CCOc1ccc(Cl)cc1	Bead autofluor 16355, MazEF act 113
O=[N+]([O-])c1nccn1CCCCCCN1CCOCC1	none (no result: BH1578 lux ind, MazEF act)
Cc1cccc(Cn2c(Sc3nc(C)cs3)nc3c2c(=O)[nH]c(=O)n3C)c1	Bead autofluor 19241, BoNT A protease inconclusive
CC(Oc1ccccc1Cl)C(=O)Nc1ccc(S(=O)(=O)N2CCCC2)cc1 (centres undefined)	none
CCN(CC)C(=O)CSc1nc2cc(S(=O)(=O)N3CCOCC3)ccc2n1CC	none
C=CCN(C(=O)Nc1ccc(F)cc1)C1CC(=O)N(c2ccc(OC)cc2)C1=O (centres undefined)	Bead autofluor 21431
CSc1nc(C)cc(OCC(=O)n2nc(C)cc2C)n1	Bead autofluor 23438, BoNT A protease inconclusive
COc1cccc(CC(=O)NC2CCCN(Cc3ccc(Cl)cc3)C2)c1 (centres undefined)	BoNT-F LC inh inconclusive
O=C(Nc1ccccc1)C1CCN(S(=O)(=O)c2cccs2)CC1	none
CCOC(=O)c1c(CN2CCCCC2)oc2ccc(OC)cc12	Bead autofluor 19520!
CC1CN(c2ccc(NC(=S)NNCCC#N)cc2)CC(C)O1 (centres undefined)	none
COc1ccc(C(C)(C)C)cc1NC(=O)COC(=O)C1=NNC(=O)CC1	none
Cc1cccc(NC(=O)c2c(O)c3ccccc3[nH]c2=O)c1	none
COc1cc2cc(C(c3nnnn3C3CCCC3)N3CCCCCC3)c(=O)[nH]c2cc1OC (centres undefined)	Bead autofluor 20987
COc1cccc(/C=C/c2ccccn2)c1O	Bead autofluor 24116
CC(C)N(C(=O)CSc1nnc(-c2cc3ccccc3cc2O)n1Cc1ccco1)C(C)C	Bead autofluor 20006, BoNT A protease inconclusive
O=C(c1ccco1)n1nc(-c2ccco2)nc1SCc1ccccc1	Bead autofluor 21774
CCNC(=S)NNC(=O)c1cc(C)on1	Bead autofluor 21335
CCN(CC)C(=O)c1[nH]cnc1C(=O)NCC(=O)OC(C)(C)C	none
Cc1ccc(Cn2ccc(NC(=O)c3cc(-c4ccc(F)cc4)on3)n2)cc1	Bead autofluor 24044
CN1C(=O)c2ccccc2Sc2ccc(C(=O)N3CCC4(CC3)OCCO4)cc21	Bead autofluor 19800
Cc1cccc(NC(=O)C2CCCN(C(=O)Nc3ccc(F)cc3)C2)c1 (centres undefined)	none
Cc1cc(O)ccc1Nc1cc(-c2cccc(N(C)C)c2)ncn1	none (no result: MazEF act)
N#Cc1ccccc1Cn1c(-c2cscn2)nc2ccccc21	Bead autofluor 22811, BoNT A protease inconclusive
O=C(Nc1ccccc1N1CCCC1)c1cccc(S(=O)(=O)N2CCOCC2)c1	none (no result: BoNT-F LC inh, Bead autofluor, Anthrax LF prot, BoNT A protease)
Cc1nn(C2CCS(=O)(=O)C2)c(Cl)c1/C=C/C(=O)OCC(N)=O (centres undefined)	none
Cc1cccc(NC(=O)/C(=C\c2cccs2)NC(=O)c2ccccc2)c1	MazEF act 59 (no result: BH1578 lux ind)
CC1CSc2ccccc2NC1=S (centres undefined)	Bead autofluor 16476
COc1ccccc1N1CCN(C(=O)C(=O)c2c[nH]c3ccccc23)CC1	none
